From PubChem BioAssay AID2672 (National Center for Advancing Translational Sciences (NCATS), 2010)
Records with an inconclusive call do not appear. A number with no mark means an inactive call. The source made the active and inactive calls. Calls come from the whole dose curve; as a rule, active = well fitted curve in the direction sought with a large enough effect; inconclusive = small, poorly fitted or top-dose-only effect, or another doubt; inactive = no such curve, though single readings can be large or run the other way.

assay: qHTS Assay Multiplex Screening to Identify Dual Action Probes in a Cell Model of Huntington: Cytoprotection in HTT Q25 expressing cells (ATP); conditions: PC12 HTT-Q25 inducible, ATP luminescence, 40 h; series mostly up to 46.1 µM; activity change, positive = cytoprotection: at the top concentration
Description: NIH Chemical Genomics Center [NCGC] NIH Molecular Libraries Probe Production centers Network [MLPCN] MLPCN Grant: MH084839-01A1 Assay Submitter (PI): Wei Zheng NCGC Assay Overview: Huntington's disease is a neurodegenerative disorder caused by a trinucleotide repeat expansion in Exon 1 of the Huntingtin gene. The CAG trinucleotide encodes glutamine and polyglutamine expansions cause cell death in selective areas of the brain. Huntington polyglutamine repeats have the tendency to form aggregates which are observable in later stages of the disease. The exact nature of the aggregates, whether toxic, protective, or insignificant, is unclear. A stable PC12 cell line containing a gene fusion of Exon 1 of the Huntingtin gene linked to GFP under the control of the inducible ecdysone promoter were used as the cell-based model of Huntington Disease for high throughput screening. Exon 1 of the Huntingtin gene contained an expansion of 103 polyglutamines (Q103) which, when expressed, caused cell death and distinct, bright GFP aggregates. The amount of cell death and the size and intensity of GFP aggregates increased over time and induction level. The cell death were quantified with a measurement of ATP content in the cells. A maximal 40-50% of cell death was observed when the Huntington gene was induced in this cell line. We optimized this assay in a homogeneous 1536 well format. A quantitative high throughput screen (qHTS) was conducted on the PC12 cells which were induced to express the toxic fusion construct. Small molecules which prevented cell death were identified by using a luminescent ATP quantification method (Perkin Elmer's ATPlite). To characterize compound effects on a different form of the HTT protein, PC12 cells stably containing a construct with an ecdysone inducible promoter expressing GFP fused to the exon 1 of HTTQ25 (Huntington protein which containing a 25 ployglutamine expansion) were used. Less cytoxicity occurs upon induction of HTTQ25.
PC12 cells stably containing a construct with an ecdysone inducible promoter expressing GFP fused to the exon 1 of HTTQ25 (Huntington protein which containing a 25 ployglutamine expansion) were used. NCGC Assay Protocol Summary: Sequence, Parameter, Description 1, Reagent, 5 uL 1500 cells/well 1536 TC treated White clear bottom plate 2, Compound, 23 nL Tebufenozide inducer (100 nM final) to all columns 3, Compound, 23 nL 40 uM to 0.5 nM Libraries 4, Time, 40 hours at 37C 5, Reagent, 5 ul ATPLite cell death assay reagent 6, Detector, 4 sec integration with a Viewlux Luminescent Media consisted of phenol red free DMEM + 5% equine serum (Hyclone # SH30072.03 ), 5% supplemented Bovine Calf Serum (Hyclone # SH30074.03 ), 1x pen/strep, no G418

| SMILES | activity change, positive = cytoprotection [%] | Potency |
| --- | --- | --- |
| Cn1nnnc1Sc1ncnc2scc(-c3cccc(F)c3)c12 | -189 | – |
| Cn1nnnc1Sc1ncnc2scc(-c3cccc(Cl)c3)c12 | -144 | – |
| Cn1nnnc1Sc1ncnc2scc(-c3ccc(Cl)cc3)c12 | 296 | – |
| Cn1nnnc1Sc1ncnc2scc(-c3ccccc3C(F)(F)F)c12 | -39.8 | – |
| COc1ccc(-c2csc3ncnc(Sc4nnnn4C)c23)cc1 | 54 | – |
| Cn1nnnc1Sc1ncnc2scc(-c3cc4ccccc4o3)c12 | -199 | – |
| Cn1nnnc1Sc1ncnc2scc(-c3ccc(F)cc3)c12 | -11.8 | – |
| Cn1nnnc1Sc1ncnc2scc(-c3ccc([N+](=O)[O-])cc3)c12 | -201 | – |
| Cn1nnnc1Sc1ncnc2scc(-c3cccs3)c12 | -188 | – |
| COc1cccc(-c2csc3ncnc(Sc4nnnn4C)c23)c1 | – | 31.6 µM (active) |
| CC(=O)c1ccccc1-c1csc2ncnc(Sc3nnnn3C)c12 | -28.5 | – |
| Cn1nnnc1Sc1ncnc2scc(-c3ccc(C(F)(F)F)cc3)c12 | -214 | – |
| Cn1nnnc1Sc1ncnc2scc(-c3ccc(-c4ccccc4)cc3)c12 | -14.4 | – |
| Cn1nnnc1Sc1ncnc2scc(-c3cccc4c3sc3ccccc34)c12 | 1.34 | – |
| CC(=O)c1ccc(-c2csc3ncnc(Sc4nnnn4C)c23)cc1 | -68 | – |
| Cn1nnnc1Sc1ncnc2scc(-c3cccc(Br)c3)c12 | -154 | – |
| Cn1nnnc1Sc1ncnc2scc(-c3cccc(C#N)c3)c12 | 7.62 | – |
| Cn1nnnc1Sc1ncnc2scc(-c3cccc(N)c3)c12 | -35.7 | – |
| Cn1nnnc1Sc1ncnc2scc(-c3ccc(Br)cc3)c12 | -147 | – |
| Cn1nnnc1Sc1ncnc2scc(-c3ccc(S(C)(=O)=O)cc3)c12 | -108 | – |
| Cn1nnnc1Sc1ncnc2scc(-c3ccc(C(=O)OC(C)(C)C)cc3)c12 | -159 | – |
| Cn1nnnc1Sc1ncnc2scc(-c3ccc(N)cc3)c12 | -25.4 | – |
| COc1ccccc1-c1csc2ncnc(Sc3nnnn3C)c12 | -24.7 | – |
| Cn1nnnc1Sc1ncnc2scc(-c3ccccc3)c12 | -9.76 | – |
| Cc1ccccc1-c1csc2ncnc(Sc3nnnn3C)c12 | -42.3 | – |
| Cc1cccc(-c2csc3ncnc(Sc4nnnn4C)c23)c1 | 44.8 | – |
| Cn1nnnc1Sc1ncnc2scc(-c3ccccc3[N+](=O)[O-])c12 | 81 | – |
| Cn1nnnc1Sc1ncnc2scc(-c3ccsc3)c12 | – | 10 µM (active) |
| Cn1nnnc1Sc1ncnc2scc(-c3ccccc3Br)c12 | 71.2 | – |
| Cn1nnnc1Sc1ncnc2scc(-c3cccc(C(F)(F)F)c3)c12 | -214 | – |
